One assay concerns CRL-7250. The assay can be described thus: Cytotoxic Profiling of Annotated Libraries Using Quantitative High-Throughput Screening (AID 1296008). For max response: % is set by controls: 0 for no effect and ±100 for the full control effect. The note with it: Five cell lines viability, CellTiter-Glo ATP luminescence, 48-72 h; max response: hits give low values. The method, boiled down: (§1)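 Compounds were pin-transferred onto cells and incubated 48 or 72 hr at 37 degree Celsius, 95% humidity. CellTiter-Glo was added, plates sat 10 min at room temperature, then ATP-coupled luminescence was imaged as the viability read-out.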
In general terms: Cellular ATP, detected with luciferase, serves as a proxy for viable cell number.

Another assay has as its system HEK293. Described as above. The note with it: Five cell lines viability, CellTiter-Glo ATP luminescence, 48-72 h; max response: hits give low values. A digest of the protocol: as §1
The next assay deals with KB-3-1. The description is as above. The note with it: Five cell lines viability, CellTiter-Glo ATP luminescence, 48-72 h; max response: hits give low values. The method, boiled down: as §1
For the next assay, the system named is NIH3T3. The assay is described as above. The following applies: Five cell lines viability, CellTiter-Glo ATP luminescence, 48-72 h; max response: hits give low values. The method, boiled down:
as §1

The subject of assay [1] is HaCat. Described as above. The note with it: Five cell lines viability, CellTiter-Glo ATP luminescence, 48-72 h; max response: hits give low values. The method, boiled down: as §1
In another assay the test system is MCC-13. As to the kind of experiment: qHTS assay to identify novel small-molecules to repurpose for Merkel cell carcinoma treatment (AID 1296009). The note with it: MCC and control cell lines, CellTiter-Glo viability, 72 h; series mostly up to 46 µM. The method, boiled down:
(§2)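 qHTS format: cells treated with library compounds in DMSO across 8 (NPC) or 11 (MIPE) concentrations. Readout after 72 hr at 37 degree celsius was CellTiter-Glo luminescence.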
Background: In qHTS, concentration-response curves come from the screen itself.

The next assay deals with MCC-26. The assay is described as above. The note with it: MCC and control cell lines, CellTiter-Glo viability, 72 h; series mostly up to 46 µM. The method, boiled down:
as §2

The next assay relates to MKL-1. Described as above. The following applies: MCC and control cell lines, CellTiter-Glo viability, 72 h; series mostly up to 46 µM. A digest of the protocol: as §2
In a further assay the test system is MKL-2. The assay is described as above. The following applies: MCC and control cell lines, CellTiter-Glo viability, 72 h; series mostly up to 46 µM. The method, boiled down: as §2
The next assay has as its system UISO. The assay is described as above. The note with it: MCC and control cell lines, CellTiter-Glo viability, 72 h; series mostly up to 46 µM. A digest of the protocol:
as §2

The test system of assay [2] is HACAT. The assay is described as above. The following applies: MCC and control cell lines, CellTiter-Glo viability, 72 h; series mostly up to 44.8 µM. The method, boiled down: as §2
The test system of the next assay is PC26. As to the kind of experiment: qHTS profiling for inhibitors of Plasmodium falciparum proliferation (AID 504749). The note with it: P. falciparum in erythrocytes, SYBR Green DNA, 72 h; series mostly up to 28.7 µM. The method, boiled down:
(§3)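 Parasite proliferation within erythrocytes, 72 h exposure. Endpoint: SYBR Green I fluorescence after overnight lysis at room temperature. Controls: 0.29 uM artemisinin, DMSO.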

A further assay deals with PC49. The description is as above. The following applies: P. falciparum in erythrocytes, SYBR Green DNA, 72 h; series mostly up to 28.7 µM. A digest of the protocol: as §3
The test system of the next assay is SC27B. The assay is described as above. The following applies: P. falciparum in erythrocytes, SYBR Green DNA, 72 h; series mostly up to 28.7 µM. The method, boiled down:
as §3

The next assay relates to TAB109. Described as above. The note with it: P. falciparum in erythrocytes, SYBR Green DNA, 72 h; series mostly up to 28.7 µM. A digest of the protocol: as §3
In the next assay the test system is TAB113. Described as above. The note with it: P. falciparum in erythrocytes, SYBR Green DNA, 72 h; series mostly up to 28.7 µM. A digest of the protocol:
as §3

The next assay relates to TAB165. The assay is described as above. The following applies: P. falciparum in erythrocytes, SYBR Green DNA, 72 h; series mostly up to 28.7 µM. The method, boiled down:
as §3

Another assay deals with W2. The assay is described as above. The note with it: P. falciparum in erythrocytes, SYBR Green DNA, 72 h; series mostly up to 28.7 µM. A digest of the protocol: as §3
Another assay concerns HEK293T. The assay can be described thus: qHTS assay to identify novel small-molecules to repurpose for Merkel cell carcinoma treatment (AID 1296009). The following applies: MCC and control cell lines, CellTiter-Glo viability, 72 h; at 44.8 µM (top of the series) unless noted. The method, boiled down: as §2

“And” between values parts separate entries of the source, which are not always exact repeats. Equal values may be shown once. Results filed as inconclusive are left out. Some compounds were tested as several samples or in several runs, with calls that do not always agree. Values without a mark were called inactive. The source made the active and inactive calls. Calls come from the whole dose curve; as a rule, active = well fitted inhibition curve with a large enough effect; inconclusive = small, poorly fitted or top-dose-only effect; inactive = flat fitted curve, though single readings scatter.
Note: nearly all actives have a fitted effect of over 60% in size.
Potency is the fitted concentration of half-maximal effect.

For `CC(C)=CCCC(C)=CCCC(C)=CCSc1ccccc1C(=O)O`, the Potency with CRL-7250 is 148 nM (active); in the assay with HEK293, 1.66 µM (active); in the assay with KB-3-1, 4.69 µM (active); with NIH3T3, 14.8 µM (active).
For the compound `C=CC(=O)Nc1cccc(Oc2nc(Nc3ccc(N4CCN(C)CC4)cc3OC)ncc2Cl)c1`, the max response is -21.1% in the assay with CRL-7250, -0.948% in the assay with KB-3-1 and -7.7% in the assay on NIH3T3. The Potency was 2.09 µM (active) and 4.11 µM (active) in the assay on HaCat [1]; 18.4 µM (active) in the assay on NIH3T3; 2960 nM (active) in the assay with MCC-13; 11800 nM (active) in the assay on MCC-26; 2640 nM (active) with MKL-1. Also, the Potency result with MKL-2 was “inactive”.
For the compound `Cc1[nH]c2ccccc2c1CCNCc1ccc(C=CC(=O)NO)cc1`, the Potency in the assay with CRL-7250 was 1050 nM (active); in the assay on HEK293, 0.418 µM (active); in the assay with KB-3-1, 0.148 µM (active); in the assay with NIH3T3 it was 0.743 µM (active); with MCC-13, 833 nM (active); in the assay with MCC-26, 935 nM (active). Also, the Potency with MKL-1 is 332 nM (active); with MKL-2, 46.9 nM (active); in the assay with UISO, 526 nM (active).
Turning to `COc1ccc(CC2SC(=O)NC2=O)cc1C(=O)NCc1ccc(C(F)(F)F)cc1` (configuration not stated), in the assay with CRL-7250, the Potency was 11800 nM (active). Besides, the compound was classed as inactive in the assay with HaCat [1]. Moreover, the figures for the max response with KB-3-1 and in the assay with NIH3T3 were -9.05% and 2.55%, respectively. For the same compound, the Potency result in the assay on HACAT [2], in the assay with MCC-13, in the assay on MCC-26, with MKL-1, in the assay with MKL-2 and with UISO was “inactive” throughout.
In the case of `COC(=O)C[C@](O)(CCCC(C)(C)O)C(=O)O[C@@H]1C(OC)=C[C@]23CCCN2CCc2cc4c(cc2[C@H]13)OCO4`, the Potency in the assay with PC26 was 19 nM (active); in the assay with PC49 it was 0.6 nM (active); in the assay on SC27B, 28.2 nM (active); in the assay with TAB109 it was 25.1 nM (active); in the assay on TAB113 it was 15.8 nM (active); with TAB165 it was 100 nM (active). In the assay with W2, the Potency is 30.1 nM (active). The max response with CRL-7250 was 3.78%; in the assay on HEK293, -7.61%; in the assay on NIH3T3 it was 2.2%. Further, in the assay with HaCat [1], the compound was classed as inactive. The Potency result in the assay on HACAT [2], with MCC-13, in the assay on MCC-26, with MKL-1, with MKL-2 and with UISO was “inactive” in each case.
Turning to `c1cc(-c2cnn3cc(-c4ccc(OCCN5CCCCC5)cc4)cnc23)ccn1`, the Potency in the assay with CRL-7250 was 6620 nM (active); with HEK293, 3.32 µM (active); in the assay with KB-3-1 it was 3.72 µM (active); in the assay with NIH3T3, 0.372 µM (active); with MCC-13, 16600 nM (active); in the assay on MKL-1, 11800 nM (active). Further, the Potency with UISO is 5900 nM (active).
On to `O=C(NCCS(=O)(=O)c1ccc(C(F)(F)F)cn1)c1ccc(Cl)cc1`, for which the figures for the max response with CRL-7250 and in the assay on NIH3T3 were 2.65% and 1.91%, respectively. The outcome with HaCat [1] and with KB-3-1 was inactive. The Potency entry in the assay with HACAT [2], in the assay on MCC-13, in the assay on MCC-26, with MKL-1, in the assay with MKL-2 and with UISO was “inactive” throughout.
Turning to `O=C(C=Cc1c(C(=O)O)[nH]c2cc(Cl)cc(Cl)c12)Nc1ccccc1`, the outcome with CRL-7250 and in the assay with HEK293T was inactive. Besides, the max response is -0.315% in the assay with HaCat [1], 3.7% with KB-3-1 and 1.73% with NIH3T3. Besides, the Potency result in the assay with MCC-13, with MCC-26, in the assay on MKL-1, with MKL-2 and with UISO was “inactive” throughout.
Turning to `COc1cc(C)c(Sc2cnc(NC(=O)c3ccc(CNC(C)C(C)C)cc3)s2)cc1C(=O)N1CCN(C(C)=O)CC1` (configuration not stated), the Potency in the assay with CRL-7250 is 23500 nM (active); in the assay on HEK293 it was 14.8 µM (active) and 11.6 µM (active); with HaCat [1], 5.9 µM (active); in the assay on NIH3T3, 13.2 µM (active) and 13 µM (active); in the assay with UISO, 18700 nM (active). The Potency entry in the assay on MKL-2 was “inactive”.
Regarding `COc1cc(C(=O)N2CCC(N3CCN(C)CC3)CC2)ccc1Nc1ncc2c(n1)N(C)c1ccccc1C(=O)N2C`, the Potency in the assay with CRL-7250 is 3660 nM (active); in the assay with HEK293 it was 11.8 µM (active) and 9.2 µM (active); with KB-3-1, 14.8 µM (active) and 16.4 µM (active); with NIH3T3 it was 13 µM (active); with MKL-2 it was 2350 nM (active). Further, the Potency result with MCC-13 was “inactive”.
As to `CN1CCN(c2cc(C(=O)Nc3ccc4c(c3)-c3c(c(C(N)=O)nn3-c3ccc(F)cc3)CC4)c(Cl)cn2)CC1`, the max response with CRL-7250 was -32.2%. Besides, the values for the Potency in the assay on HEK293, in the assay with MKL-1 and with MKL-2 were 20.9 µM (active), 26400 nM (active) and 26400 nM (active), respectively. Also, the call in the assay with HaCat [1] was inactive. Further, the Potency entry in the assay with HACAT [2], in the assay with MCC-13, in the assay on MCC-26 and in the assay with UISO was “inactive” each time.
Regarding `CC(C)C[C@H](NC(=O)CNC(=O)c1cc(Cl)ccc1Cl)B(O)O`, the Potency with CRL-7250 is 1480 nM (active); in the assay on HEK293, 1.18 µM (active); in the assay on HaCat [1], 3.72 µM (active); in the assay on NIH3T3, 0.662 µM (active); in the assay on MCC-26, 526 nM (active); in the assay with MKL-1, 743 nM (active). Also, the Potency in the assay with MKL-2 is 264 nM (active); in the assay on UISO, 590 nM (active).
Consider `CC(O)C1C(=O)N2C(C(=O)O)=C(SC3CNC(C(=O)N(C)C)C3)C(C)C12` (configuration not stated), for which the max response is -9.97% and 0.421% in the assay on CRL-7250; 0.187% in the assay with HaCat [1]; 5.3% in the assay with KB-3-1; 0.991% and 3.69% in the assay with NIH3T3. In addition, the compound was called inactive with HaCat [1] and in the assay with KB-3-1. Further, the Potency entry in the assay with HACAT [2], in the assay on MCC-13, in the assay on MCC-26, in the assay with MKL-1, with MKL-2 and in the assay with UISO was “inactive” in each case.
